Assay results: PubChem BioAssay AID1159580 (chemical genetic matrix, 2015)
“And” between values parts separate entries of the source, which are not always exact repeats. Equal values may be shown once. The campaign covered roughly 5,500 compounds. About 2,000 (36%) were called active. Another 18% or so got no clear call; they are omitted. Cut-off read from the data, not from the text of the source: active = normalized growth mostly below about 0.91 (no sharp cut-off); inconclusive = no clear call, values can overlap the other calls; inactive = mostly above about 0.92. Some of the results follow.

Test: chemical genetic growth profiling, strain panel (AID 1159580);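 note: tested at 20 µM; growth read once vehicle control cultures reached saturation at 30 °C; 1 = growth at the plate median or of vehicle wells; lower values mean less growth of the strain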
Settings: S. cerevisiae deletion strains, growth OD

Measured: normalized growth

CN1Cc2c(N)cccc2C(c2ccccc2)C1 (centres undefined)
inactive: locus YAL013W, strain DEP1, active compounds read low 1.01 | locus YAL021C, strain ccr4, active compounds read low 0.991 | locus YAL026C, strain drs2, active compounds read low 0.997 | locus YAL030W, strain snc1, active compounds read low 0.996 | locus YAL040C, strain CLN3, active compounds read low 0.991 | locus YBL061C, strain skt5, active compounds read low 1.01 | locus YBR009C, strain hhf1, active compounds read low 1.02 | locus YBR021W, strain FUR4, active compounds read low 1.01 | locus YBR023C, strain chs3, active compounds read low 1.02 | locus YBR171W, strain sec66, active compounds read low 1.02 | locus YBR229C, strain ROT2, active compounds read low 1.01 | locus YBR231C, strain swc5, active compounds read low 1 | locus YBR279W, strain paf1, active compounds read low 1.03 | locus YCL011C, strain gbp2, active compounds read low 1 | locus YCL016C, strain dcc1, active compounds read low 0.997 | locus YCL029C, strain bik1, active compounds read low 1 | locus YCL061C, strain MRC1 (second series), active compounds read low 0.989 | locus YCL069W, strain vba3, active compounds read low 1.01 | locus YCR088W, strain abp1, active compounds read low 1.01 | locus YDL005C, strain med2, active compounds read low 1 | locus YDL035C, strain GPR1, active compounds read low 1.02 | locus YDL040C, strain nat1, active compounds read low 1.01 | locus YDL074C, strain BRE1, active compounds read low 0.993 | locus YDL101C, strain DUN1, active compounds read low 1.01 | locus YDL134C, strain PPH21, active compounds read low 1.01 | locus YDL185W, strain tfp1, active compounds read low 1.01 | locus YDL192W, strain arf1, active compounds read low 1.02 | locus YDR001C, strain nth1, active compounds read low 1.01 | locus YDR069C, strain doa4, active compounds read low 1.02 | locus YDR101C, strain arx1, active compounds read low 1.01 | locus YDR137W, strain rgp1, active compounds read low 1.01 | locus YDR150W, strain NUM1, active compounds read low 1 | locus YDR159W, strain sac3, active compounds read low 1 | locus YDR162C, strain NBP2, active compounds read low 1.02 | locus YDR195W, strain ref2 1.02 | locus YDR297W, strain sur2, active compounds read low 1.01 | locus YDR318W, strain mcm21, active compounds read low 1.02 | locus YDR334W, strain swr1, active compounds read low 1.01 | locus YDR335W, strain msn5, active compounds read low 1.02 | locus YDR363W, strain ESC2, active compounds read low 0.963 | locus YDR388W, active compounds read low 1.02 | locus YDR392W, strain spt3, active compounds read low 0.938 | locus YDR502C, strain sam2, active compounds read low 1.01 | locus YEL003W, strain gim4, active compounds read low 1.01 | locus YEL037C, strain rad23, active compounds read low 1.01 | locus YEL061C, strain CIN8 (second series), active compounds read low 1 | locus YEL061C, strain CIN8, active compounds read low 1 | locus YER002W, strain NOP16, active compounds read low 1.01 | locus YER015W, strain faa2, active compounds read low 1.02 | locus YER016W, strain bim1, active compounds read low 1.01 | locus YER110C, active compounds read low 1.02 | locus YER111C, strain swi4, active compounds read low 1.01 | locus YER155C, strain BEM2 (second series), active compounds read low 1.01 | locus YER155C, strain BEM2, active compounds read low 1.01 | locus YER167W, strain BCK2, active compounds read low 1.02 | locus YFR010W, strain ubp6, active compounds read low 1.03 | locus YGL078C, strain dbp3, active compounds read low 1 | locus YGL086W, strain mad1, active compounds read low 0.999 | locus YGL167C, strain pmr1, active compounds read low 1.01 | locus YGL173C, strain kem1, active compounds read low 1.02 | locus YGL227W, strain vid30, active compounds read low 1.01 | locus YGL240W, strain doc1, active compounds read low 1.02 | locus YGL248W, strain PDE1, active compounds read low 0.991 | locus YGL253W, strain hxk2, active compounds read low 1 | locus YGR078C, strain PAC10, active compounds read low 0.991 | locus YGR135W, strain pre9, active compounds read low 1.04 | locus YGR229C, strain SMI1, active compounds read low 1.02 | locus YGR252W, strain gcn5, active compounds read low 1 | locus YHR013C, strain ard1, active compounds read low 0.995 | locus YHR027C, strain rpn1, active compounds read low 1.02 | locus YHR030C, strain SLT2, active compounds read low 1.01 and 1.07 | locus YHR079C, strain IRE1 (second series), active compounds read low 1.01 | locus YHR079C, strain IRE1, active compounds read low 0.985 | locus YHR094C, strain hxt1, active compounds read low 1.02 | locus YHR129C, strain ARP1, active compounds read low 1.01 | locus YHR142W, strain chs7, active compounds read low 1.01 | locus YHR200W, strain rpn10, active compounds read low 1.02 | locus YIL066C, strain RNR3, active compounds read low 1 | locus YIL073C, strain SPO22, active compounds read low 1.08 | locus YIL125W, strain kgd1, active compounds read low 1.01 | locus YIR030C, strain dcg1, active compounds read low 1.01 | locus YJL092W, strain hpr5, active compounds read low 1.01 | locus YJL095W, strain BCK1 (second series), active compounds read low 1.01 | locus YJL095W, strain BCK1, active compounds read low 0.983 and 0.981 | locus YJL115W, strain asf1, active compounds read low 1.02 | locus YJL129C, strain trk1, active compounds read low 1 | locus YJL134W, strain LCB3, active compounds read low 1.01 | locus YJL154C, strain vps35, active compounds read low 1.01 | locus YJL164C, strain tpk1, active compounds read low 0.981 | locus YJL166W, strain qcr8, active compounds read low 1.01 | locus YJL168C, strain set2, active compounds read low 1.01 | locus YJL187C, strain SWE1 (second series), active compounds read low 0.983 | locus YJR043C, strain POL32, active compounds read low 0.973 | locus YJR066W, strain TOR1, active compounds read low 0.933
